High-throughput results deposited in PubChem BioAssay by Broad Institute.
Not all results are given here.
aSyn 5UTR act = Activators via SNCA 5'UTR binding, MLPCN | activity score, % (tested at 7.5 µM), hits read low | alpha-synuclein 5'UTR reporter, activators screen | actives 7.1% (n = 300,000); in the data active = activity score below about -60%
Numbers without * were called inactive.

SMILES	aSyn 5UTR act
O=C(CCN1CCN(c2ccccc2)CC1)N/N=C/c1ccccc1O	70.6
CCOC(=O)c1ccc(NC(=O)N2CCCCC2)cc1	-91.9*
COc1ccc2c(c1OC)C(=O)N(c1nccs1)C2	-110.8*
N#C/C(=C\c1ccc(N2CCOCC2)o1)c1ccccc1	-222.7*
Cc1ccc2c(Cl)c(C(=O)Nc3cc(C)on3)sc2c1	-121.7*
COc1ccccc1-c1nnc(SCC(=O)Nc2ccc(Cl)cc2Cl)o1	-83.1*
Cc1cccc(C(=O)Nc2nc3ccc(S(C)(=O)=O)cc3s2)c1	-281.4*
Cc1cccc(CN2C(=O)N/C(=C/c3ccc(C)s3)C2=O)c1	-88.4*
CCc1ccc(NC2=NCC(c3ccccc3)S2)cc1 (centres undefined)	-140.3*
Cc1ccc(-n2ncc3c(SCc4cccc(C)c4)ncnc32)cc1	-90.1*
COc1cccc(CNC(=O)Cc2ccc(NC(=O)C3=C(C)OCCS3)cc2)c1	-79.6*
C/C(CC(=O)Nc1ccc(Cl)cc1C(F)(F)F)=N\NC(=O)c1ccccn1	-127.0*
O=C(Nc1ccc2c(c1)C(=O)NC2=O)c1ccc2ncsc2c1	-62.6*
Nc1ccc(C(=O)N/N=C/c2ccccc2)cc1	-140.5*
Cc1cccn2c(=O)c(C(=O)NC3CCCCC3)c(O)nc12	-66.5*
COc1ccc(NC(=O)c2csc(Cc3ccccc3)n2)cc1	-109.8*
c1ccc(CSCc2cn3ccsc3n2)cc1	-175.9*
c1ccc(NC2=Nc3ccccc3CC2)cc1	-179.3*
CSc1ccccc1C(=O)Nc1ccc2c(c1)OCCO2	-64.8*
CCNC(=O)O/N=C(\C)c1sc(-c2ccccc2)nc1C	-134.5*
O=C(Nc1ccccc1)c1ccc(CSc2ccccn2)cc1	-102.2*
O=C(N/N=C/c1cc(Br)ccc1O)C(=O)Nc1ccccc1OC(F)(F)C(F)F	82.2
CCOc1ccc(-c2cn(-c3ccc(OC)cc3)c(SC)n2)cc1	-146.5*
O=C(O)c1ccc(Cn2cnc3scc(-c4ccccc4)c3c2=O)cc1	-142.4*
CCOC(=O)CSc1nc2ccccc2c(=O)n1NC(=O)c1ccccc1	-65.9*
SMILES	aSyn 5UTR act
COC(=O)c1ccc(COc2ccc(/C=N/N3CCN(C)CC3)cc2)cc1	-126.7*
Cc1ccc(NC2(C#N)C(=O)Nc3ccccc32)cc1C (centres undefined)	-89.1*
Cc1c(C(=O)Nc2cccnc2Cl)oc2ccccc12	-181.3*
COC(=O)CSc1nc2ccc(C)cc2cc1C#N	-72.5*
COc1ccc(-c2cccc(C(=O)Nc3cccc(C(=O)O)c3)c2)cc1	-149.3*
O=C(CCl)N(c1ccccc1)C1CCCCC1	110.0
c1ccc(-c2noc(-c3cccc4ccccc34)n2)cc1	-179.4*
Cc1ccc2c(Cl)c(C(=O)NCCc3ccccc3)sc2c1	-165.8*
COc1ccc(/C(N)=N/OC(=O)c2cccs2)cc1OC	-185.8*
COc1ccc(C(=O)Nc2ccc3ccccc3c2)cc1OC	-175.8*
COCCN(Cc1ccccc1)C(=S)Nc1ccc(Cl)cc1	59.3
c1cc(CSc2nnc(-c3ccc4c(c3)OCO4)o2)ccn1	-85.9*
COc1cccc(-c2csc(NC(=O)C3CC3)n2)c1	-161.4*
Cc1ccc(C(=O)Nc2ccc(-c3csc(C)n3)cc2)cc1	-137.6*
COc1cc(C(=O)N/N=C/c2cn(Cc3cccc(F)c3)c3ccccc23)ccc1O	62.1
N#Cc1c(N2CCCC(O)C2)nc(N)c2c(N)nc3c(c12)CC(=O)N3C12CC3CC(CC(C3)C1)C2 (centres undefined)	-232.4*
Cc1ccc(C(=O)Nc2cccc(C(F)(F)F)c2)cc1NC(=O)c1ccno1	94.9
Cc1ccc(-n2ncc3c(SCc4ccccc4)ncnc32)cc1	-179.8*
COCCn1c(SCc2nc3ccccc3s2)nc2ccccc21	-144.1*
CC(=O)Nc1sc(C)c(C)c1C(=O)Nc1ccc(C)cc1	-66.4*
CCCc1nnc(NC(=O)c2cccc(OC)c2)s1	-91.4*
Cc1ccc(NC(=O)NCCN2C(=O)C3C4C=CC(C4)C3C2=O)cc1 (centres undefined)	-80.9*
CC(=O)Nc1ccccc1C(=O)C(=O)Nc1cccc(Br)c1	-78.8*
c1ccc(CSc2ncnc3c2cnn3-c2ccccc2)cc1	-142.3*
Nc1c(C(=O)Nc2cccc(Cl)c2Cl)sc2nc(-c3cccnc3)ccc12	-61.9*
SMILES	aSyn 5UTR act
N#CCC(=O)N/N=C/c1ccc(OCc2ccccc2)cc1	-66.5*
O=C(NCCOc1ccccc1)c1cc2ccccc2o1	-81.3*
CCOc1ccc(C(=O)COC(=O)c2cc([N+](=O)[O-])ccc2N2CCOCC2)cc1	-115.5*
CC1CCCN(C(C(=O)NC2CCCCC2)c2cc3c(cc2[N+](=O)[O-])OCO3)C1 (centres undefined)	-81.2*
COc1cc(Cl)c(C)cc1NC(=O)c1ccc2c(c1)OCO2	-84.2*
O=C(Nc1ccc(N2CCCC2)c(Cl)c1)c1cccnc1	-111.9*
O=C(CSc1nnc(-c2cccc(F)c2)o1)N1CCOCC1	-75.4*
Nc1nnc(-c2ccc(Cl)cc2Cl)s1	-108.4*
O=C(CNC(=O)c1ccccc1)OC1CCCCC1	-97.9*
O=C(O)c1cccc(NC(=S)N/N=C/c2cccc(O)c2)c1	57.7
Cc1cc(=O)oc2cc(NC(=O)C3COc4ccccc4O3)ccc12 (centres undefined)	-61.6*
CN(c1ccc(C(=O)Nc2ccc3c(c2)OCO3)cc1)S(C)(=O)=O	-102.9*
CC(=O)c1c(C)[nH]c(C(=O)Nc2ccc(Cl)cc2F)c1C	-185.9*
CCCc1ccc(OCc2ccc(C(=O)O)o2)c(OC)c1	-94.1*
O=C(CCSc1ccccc1)Nc1ccccc1Br	-91.5*
O=C(Nc1ccc(-c2nc3ccccc3o2)cc1)c1ccc2c(c1)OCO2	-65.8*
O=[N+]([O-])c1c(Nc2ccccc2O)cc(N2CCOCC2)c2nonc12	48.9
CCC(=O)NCCc1nc2cc(NC(=O)c3ccccc3Cl)ccc2n1C	-77.6*
Clc1ccsc1-c1ccc2ccccc2n1	-113.3*
Cn1cc(/C=N/n2cnc3scc(-c4ccccc4)c3c2=O)c2ccccc21	66.4
CN(C)C(=O)c1ccc2c(c1[N+](=O)[O-])C(=O)c1ccccc1C2=O	-116.4*
CNC(=O)c1cccnc1Nc1cccc(C(F)(F)F)c1	-148.1*
O=C(NCCCc1ccccc1)c1ccccc1	-166.6*
O=C(Nc1ccccc1)N1CCc2ccccc21	-117.2*
S=C(c1ccc(-c2ccc(Cl)cc2Cl)o1)N1CCCCC1	-208.2*
SMILES	aSyn 5UTR act
CC(=C\c1ccccc1)/C=C1/SC(=S)N(CCCC(=O)O)C1=O	66.6
O=C(Nc1ccccc1)C1=C[C@@H](c2ccc3c(c2)OCO3)C[C@@H](OCCCCO)O1	-111.9*
COc1ccccc1CCNC(=O)c1nc(-c2cccs2)no1	-93.3*
Cc1occc1C(=O)NNC(=O)c1ccccc1C(=O)O	-73.9*
CCCCOc1cccc(-c2cc(C(=O)NNC(=S)NCC)c3ccccc3n2)c1	-69.0*
CNC(=O)c1cc2c(s1)-c1ccccc1CC2	-132.9*
NC(=O)c1cc(Cc2ccccc2)sc1NC(=O)c1ccco1	-214.9*
O=C(Nc1ccc(CN2CCOCC2)cc1)c1ccc(Cl)cc1	-207.4*
O=C(N/N=C/c1cccc(Cl)c1)c1c(O)c2c([nH]c1=O)CCCC2	-99.9*
Cc1cc(N/N=C/c2ccccc2O)c2ccccc2n1	-113.5*
COc1ccccc1/C=C/C(=O)NCCc1ccccn1	-91.7*
c1ccc(Oc2ccc(-c3ccn[nH]3)cc2)cc1	-79.2*
O=C(Nc1cccc([N+](=O)[O-])c1)c1[nH]ncc1Cl	-227.2*
CCOc1ccccc1C(=O)Nc1ccsc1C(=O)OC	65.3
Cc1ccccc1OCc1nc2c3cnn(C)c3ncn2n1	-151.6*
